In PubChem BioAssay (NCI):
This is part of a sample that, as a whole, favours compounds with a hit. Of some 83,000 tested, about 20% had one in any assay.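 Activity criterion: percent growth below 10, measured after cells in 96-well plates were exposed to a single compound concentration for 48 hours.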 The source made the active and inactive calls.

tested on: SNB-19 CNS; assay: NCI-60 one-dose screen, 48 h (100 = growth as untreated, 0 = no growth, -100 = all killed); settings: 1 µM
Experimental: Growth inhibition of the SNB-19 human tumor cell line is measured as a screen for anti-cancer activity. Cells are grown in 96 well plates and exposed to the test compound for 48 hours. Compounds are tested at a single concentration, which is 10^-5 M for most compounds. The reported endpoint is percent growth (GI% or GIPRCNT), where numbers from 0 - 100% represent growth inhibition, and numbers from -100% - 0 represent cell death. For example, a value of 40 represents 60% growth inhibition. A value of 0 means no net growth occurred over the course of the experiment. A value of -40 indicates 40% of cells at the beginning of the experiment died by the end of the experiment. A value of -100 means all cells are dead at the end of the experiment.
NCI-60 Human Tumor Cell Lines Screen was performed using the standard one-dose NCI protocol, which is described in more detail at https://dtp.cancer.gov/discovery_development/nci-60/default.htm.
Compounds with GIPRCNT values below 10 were considered active. Activity score was based on GIPRCNT using the following formula: […]
Score is 0 for GIPRCNT values of 100 or above, 50 for GIPRCNT values of 0, and 100 for GIPRCNT values of -100.

SMILES | growth
CC/C(=C(\c1ccc(O)cc1)c1ccc(OCCNC)cc1)c1ccccc1 | 94.6% (inactive)

same assay, conditions: 10 µM

SMILES | growth
CC/C(=C(\c1ccc(O)cc1)c1ccc(OCCNC)cc1)c1ccccc1 | 98.6% (inactive)

same assay, conditions: 10 µM unless noted

SMILES | growth
COc1cc(/C=C/C(=O)c2cnn(-c3cc(=O)[nH]c4ccc(C)cc34)c2C)cc(OC)c1OC | 18.7% (inactive)
CCCCC[C@@H]1C/C=C(\C)[C@@H](O)C(C)(C)C(=O)[C@@H](C)/C=C(\C)[C@@H]2C[C@H](O)C[C@](O)(CC(=O)O1)O2 | 37.2% (inactive)
COc1ccc(N=Nc2c(N)nn3c(N)c(C#N)c(-c4ccc(F)cc4)nc23)cc1 | 59.5% (inactive)
COc1ccc2c(c1)c(-c1cc(N)n3nc(-c4c[nH]c5ccccc45)cc3n1)cn2C | -57.1% (active)
COc1ccc2[nH]cc(-c3cc4nc(-c5cn(C)c6ncccc56)cc(N)n4n3)c2c1 | 26% (inactive)
N#Cc1cc(-c2ccnc(Nc3ccc(N4CCN(C5COC5)CC4)cc3)n2)ccc1N1CCCC1 | 117% (inactive)
O=C(Cn1c(/C=C/c2ccc([N+](=O)[O-])cc2)nc2ccccc2c1=O)Nc1ccccc1 | 37.2% (inactive)
COc1ccc(-c2cc(-c3cc(C(C)C)c(O)cc3C)nn2-c2ccc(S(N)(=O)=O)cc2)cc1 | 30% (inactive)
COc1ccc2c(c1)C(Sc1ccc(Cl)cc1)c1c(nc(N)c(C#N)c1N)O2 (stereo not given) | 65.1% (inactive)
Cc1nn(-c2ccccc2)c2ncn(CC(=O)N/N=C/c3ccccc3O)c(=O)c12 | 57.1% (inactive)
COc1cc2cc(C(=O)N3C[C@@H](CCl)c4c3cc(OC(=O)N(CCC(=O)N3CCN(C)CC3)[C@H]3CCSSC3)c3ccccc43)[nH]c2c(OC)c1OC | -7.02% (active)
COc1c2c(c(Br)c3c1C(CCc1ccccc1)N(C)CC3)OCO2 (stereo not given) | 36.8% (inactive)
CCOc1ccccc1[C@H]1C(C(=O)c2ccc(Cl)cc2)C2(N[C@@H]1c1ccccc1)C(=O)Nc1ccc(Cl)cc12 (stereo not given in full) | 37.7% (inactive)
O=C(NNC(=S)NC(=O)c1ccccc1)c1ccc(OCc2nc3ccc(Cl)cc3[nH]2)cc1 | -12.9% (active)
N/C(=N\c1nc2ccccc2s1)NC(=O)Nc1ccccc1F | 28.9% (inactive)
COc1cc(C=O)ccc1OC(=O)c1cc(-c2ccc(C)cc2)n(-c2ccc(S(C)(=O)=O)cc2)n1 | 90.3% (inactive)
COc1ccc2[nH]cc(-c3cc4nc(-c5cn(C)c6ncc(Br)cc56)cc(N)n4n3)c2c1 | -29.4% (active)
COc1ccc(C(=O)C[n+]2cccc3c4ccccc4ccc32)cc1 | 31.4% (inactive)
C=CCSc1nnc(-c2c(C)nc3sccn23)o1 | 82.7% (inactive)

SMILES | growth
Nc1nn2c(-c3cc4cc(Br)ccc4oc3=O)ccnc2c1N=Nc1ccccc1 | -54.5% (active)
Cn1cc(-c2cc(N)n3nc(-c4c[nH]c5ccc(F)cc45)cc3n2)c2cc(Br)cnc21 | 98.3% (inactive)
O=CNc1ccc(-n2cnc3cc(-c4ccc(O)cc4)ccc32)cc1 | 88.5% (inactive)
CCOc1ccc(-c2cc(-c3cc(C(C)C)c(O)cc3C)nn2-c2ccc(S(N)(=O)=O)cc2)cc1 | 49% (inactive)
Fc1ccc(Nc2nnc(-c3c[nH]c4ccccc34)o2)cc1 | 85% (inactive)
CN(C)C(=O)c1cc(-c2ccc3ncnc(N4CCc5cc(F)c(Cl)cc54)c3c2)cnc1N | -19.8% (active)
COc1ccc(NC(=O)NN2C(=O)c3ccccc3N(C)C2c2ccc(OC)cc2)cc1 (stereo not given) | 94% (inactive)
Cc1ccc(Cl)cc1NC(=O)N/C(N)=N/c1nc2ccccc2s1 | 12.5% (inactive)
CN1C(=O)/C(=C/c2ccco2)S/C1=N/c1nccs1 | 99.4% (inactive)
NC(=Nc1ccc(OCCCCCCCCn2cnnn2)cc1)c1ccccc1 | 20.8% (inactive)
Cc1ccc(C(C(=O)NC2CCCCC2)N(Cc2ccccc2Cl)C(=O)c2ccc(CN3CCOCC3)o2)o1 (stereo not given) | 85.6% (inactive)
COc1ccc(-c2cc(C(=O)N=Nc3c(O)[nH]c4ccc(Cl)cc34)c3ccccc3n2)cc1 | 23.5% (inactive)
O=C(Cn1c(-c2ccccc2)nc2ccccc21)N=Nc1c(O)[nH]c2ccc(Cl)cc12 | -4.56% (active)
CN1C(=O)C2(C(C#N)=C(c3ccc(Cl)cc3)Nc3c2c(-c2ccccc2)nn3-c2ccccc2)c2ccccc21 (stereo not given) | 87% (inactive)
Cc1cc(C2(c3cc(C)c(OCC(O)CNc4c(C)n(C)n(-c5ccccc5)c4=O)cc3C(C)C)OC(=O)c3ccccc32)c(C(C)C)cc1OCC(O)CNc1c(C)n(C)n(-c2ccccc2)c1=O (stereo not given) | 48.9% (inactive)
CCN(C(=O)CN1C(=O)/C(=C/c2ccco2)SC1=S)C1CCS(=O)(=O)C1 (stereo not given) | 91.8% (inactive)
Nc1cc(-c2c[nH]c3ccc(F)cc23)nc2cc(-c3c[nH]c4ccccc34)nn12 | -19.1% (active)
O=C(Cc1c(-c2ccccc2[N+](=O)[O-])n(-c2ncnc3c2c(-c2ccccc2)c(-c2ccccc2)n3Cc2ccccc2)[nH]c1=O)c1ccc(Cl)c(Cl)c1 | 16.8% (inactive)
O=C1/C(=C/c2cnc(-c3ccccc3)s2)SC(=S)N1Cc1ccc2c(c1)OCO2 | 16.7% (inactive)
